Results from PubChem BioAssay (NCATS).
Several values for one entry are separate records, joined by “and”; a condition that tells them apart may be missing. Equal values may be shown once. Inconclusive results are not listed. Activity calls are given as the source filed them. Unless noted, calls follow the shape of the dose curve; as a rule, active = well fitted curve in the direction sought with a large enough effect; inconclusive = small, poorly fitted or top-dose-only effect, or another doubt; inactive = no such curve, though single readings can be large; an effect the other way counts as inactive or inconclusive.
% is scaled to controls: 0 for no effect and ±100 for the full control effect; potency is read from the fitted curve at half-maximal effect.

Biological target: Cytochrome P450 2C9 (Homo sapiens) (UniProt P11712)
Sequence (P11712 whole entry, looked up): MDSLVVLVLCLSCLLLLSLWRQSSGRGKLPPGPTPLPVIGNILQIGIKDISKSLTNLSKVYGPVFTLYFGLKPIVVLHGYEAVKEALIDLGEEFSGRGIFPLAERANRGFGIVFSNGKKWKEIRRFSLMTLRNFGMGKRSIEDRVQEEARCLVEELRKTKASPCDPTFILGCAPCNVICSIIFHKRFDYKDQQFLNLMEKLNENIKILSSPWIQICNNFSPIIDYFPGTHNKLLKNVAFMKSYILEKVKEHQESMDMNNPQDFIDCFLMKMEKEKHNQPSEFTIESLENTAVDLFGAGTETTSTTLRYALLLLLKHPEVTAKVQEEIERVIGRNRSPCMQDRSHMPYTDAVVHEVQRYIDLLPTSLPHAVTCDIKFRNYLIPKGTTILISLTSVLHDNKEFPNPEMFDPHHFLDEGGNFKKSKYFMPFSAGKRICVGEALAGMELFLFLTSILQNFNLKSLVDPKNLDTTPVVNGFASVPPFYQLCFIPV
Assay: Cytochrome P450 family 2 subfamily C member 9 (CYP2C9) small molecule antagonists: luciferase biochemical (cell-free) qHTS assay (AID 1645842; active = well fitted curve in the direction sought with a large enough effect in the repeat runs; an effect the other way counts as inactive or inconclusive; also: nearly all actives have a fitted effect of over 55% in size)
Details: P450-Glo CYP2C9 enzyme assay, luciferin luminescence; series mostly up to 57.4 µM; activity change, negative = inhibition: at the top concentration
Summary of the method: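 P450-Glo CYP2C9 system: proluciferin substrate with enzyme in mix containing 0.4% BSA, 10 min at room temperature, then NADPH regeneration solution added and incubated 1 h at 37C. Detection reagent stopped reaction; luminescence read after 20 min as RLU.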
For `COCC(=O)NC/C=C/c1ccc2ncnc(Nc3ccc(Oc4ccc(C)nc4)c(C)c3)c2c1`, the Potency was 8.49 µM (active). With `Cc1c(NC(=O)OCC2COCCN2)cn2ncnc(Nc3ccc4c(cnn4Cc4cccc(F)c4)c3)c12` (stereo not drawn) the Potency was 19 µM (active). For `CC(C)S(=O)(=O)NC[C@H](C)c1ccc(-c2ccc(CCNS(C)(=O)=O)cc2)cc1`, the Potency was 10.7 µM (active). For `N#CC(CCCN1CCC(O)(c2ccc(Cl)cc2)CC1)(c1ccccc1)c1ccccc1`, the Potency was 23.9 µM (active). For `CN1CCC(c2cn(C)c3ccc(OS(=O)(=O)c4c(F)cccc4F)cc23)CC1`, the Potency was 9.52 µM (active). With `Cc1csc2c(N[C@@H](C)CN3CCN(S(=O)(=O)c4ccc(Cl)c(Cl)c4)CC3)ncnc12` the Potency was 6.01 µM (active). With `COc1ccc(-c2csc(NC(=O)[C@H]3CCCCN3S(=O)(=O)c3ccc(C)cc3)n2)cc1` the Potency was 2.13 µM (active). In the case of `Nc1cccc(CNC(=O)c2ccc(Oc3ccc(OCc4cccc(F)c4)cc3)nc2)c1`, the Potency is reported as 9.52 µM (active). For `CC(C)CCNc1ncccc1C(=O)N1CCN(Cc2ccccc2)CC1`, the Potency was 10.7 µM (active). For `O=C(COc1ccc2ccccc2c1Br)Nc1cccnc1`, the Potency was 8.49 µM (active). With `Cc1csc(N(C(=O)CSc2ccc(-c3ccccc3)nn2)C2CC2)n1` the Potency was 10.7 µM (active). In the case of `Cc1c(NC(=O)c2cc3c(s2)CCCC3)cccc1-c1cn(C)c(=O)c(Nc2ccc(C3C(=O)N(C)CCN3C)cc2)n1` (stereo not drawn), the Potency is reported as 1.2 µM (active). For `Cc1cc(N2CCN(C(=O)Oc3ccc(-c4ccccc4)cn3)CC2)c2ccccc2n1`, the Potency was 26.8 µM (active). In the case of `COc1ccc(CNc2nc(N(CCO)CCO)nc3c2ncn3C(C)C)cc1`, the Potency is reported as 3.79 µM (active). With `N#Cc1cc(-c2ccnc(Nc3ccc(N4CCOCC4)cc3)n2)ccc1OC1CCOCC1` the Potency was 2.13 µM (active). With `CCOC(=O)N1c2ccc(C(F)(F)F)cc2C(N(Cc2cc(C(F)(F)F)cc(C(F)(F)F)c2)C(=O)OC)CC1CC` (stereo not drawn) the “activity change, negative = inhibition” value was -21.4% (inactive). In the case of `CC(C)[C@@H](c1ccc(C(F)(F)F)cc1CN(Cc1cc(C(F)(F)F)cc(C(F)(F)F)c1)c1nnn(C)n1)N1CCC(C(=O)O)CC1`, the Potency is reported as 15.1 µM (active). For `Cc1ccc(F)cc1S(=O)(=O)N[C@@H]1CCN(Cc2ccc(OC(C)C)cc2)C1`, the Potency was 6.01 µM (active). With `COc1cc2c(cc1NS(=O)(=O)c1ccc(Br)cc1C)n(C)c(=O)n2C` the Potency was 1.69 µM (active). With `CC(=O)c1ccc2c(c1)[C@H](NC(=O)c1ccc(F)c(Cl)c1)[C@H](O)C(C)(C)O2` the Potency was 2.68 µM (active). In the case of `CN(C)CCN(Cc1ccc(-c2ccc(CNCCc3ccccc3)cc2)cc1)C(=O)CCC1CCCC1`, the Potency is reported as 19 µM (active). With `CCCCc1c(-c2ccc(OC)cc2)[nH]c2nccnc12` the “activity change, negative = inhibition” value was 2.8% (inactive). For `CNC(C)C(=O)NC(C(=O)N1CCCC1C(=O)Nc1snnc1-c1ccccc1)C1CCCCC1` (stereo not drawn), the “activity change, negative = inhibition” value was -15% (inactive). For `Cc1cc(OCCCS(C)(=O)=O)cc(C)c1-c1cccc(COc2ccc3c(c2)OCC3CC(=O)O)c1` (stereo not drawn), the “activity change, negative = inhibition” value was 7.73% (inactive). In the case of `COc1ccc(-c2ccc3c(N4CCOCC4C)nc(N4CCOCC4C)nc3n2)cc1CO` (stereo not drawn), the Potency is reported as 4.77 µM (active). In the case of `CNc1nc(NCc2ccc(NS(C)(=O)=O)cc2Cl)cc(-c2ccccn2)n1`, the Potency is reported as 2.68 µM (active). In the case of `Nc1nc2c(c(N3CC[C@@H](N)C3)n1)CCCc1ccccc1-2`, the “activity change, negative = inhibition” value is reported as -19.5% (inactive). For `Nc1ncnc2c1c(-c1ccc(Oc3ccccc3)cc1)nn2[C@@H]1CCCNC1`, the “activity change, negative = inhibition” value was 3.07% (inactive). With `CCn1c(=O)c(-c2ccc(-c3cncs3)cc2Cl)cc2cnc(Nc3ccc(N4CCN(C)CC4)cc3)nc21` the Potency was 6.01 µM (active). In the case of `CCCCNc1ncc(C(=O)NCc2ccc(-n3ccnc3)cc2)c(NC2CCC(O)CC2)n1` (stereo not drawn), the Potency is reported as 0.849 µM (active). For `COc1ccc(S(=O)(=O)Nc2cc(Cl)cc(Cl)c2OC)cc1N1CCNCC1`, the Potency was 12 µM (active). In the case of `COC(=O)c1cc(Br)cnc1N1CCC(NC2CCCCC2)C(O)C1` (stereo not drawn), the “activity change, negative = inhibition” value is reported as -16.5% (inactive). For `CCCc1cc(C)n(C)c(=O)c1CN(C)C(=O)c1cc(-c2ccc(N3CCN(C(C)C)CC3)nc2)cc2c1cnn2C(C)C`, the Potency was 0.601 µM (active). In the case of `Oc1ccc(-c2cnc3ccc(NCc4ccco4)nn23)cc1`, the Potency is reported as 0.756 µM (active). For `Cc1cc(-c2cnc(N)c3c(-c4ccc5scnc5c4)csc23)n(C)n1`, the Potency was 10.7 µM (active). For `NS(=O)(=O)Nc1ncnc(OCCOc2ncc(Br)cn2)c1-c1ccc(Br)cc1`, the Potency was 4.77 µM (active). For `C#CCNCc1cc2cc(OCc3ccccc3)ccc2[nH]1`, the Potency was 3.79 µM (active). For `Cc1cc(C(=O)Nc2cc(Nc3ccc4c(/C=C/c5ccccn5)n[nH]c4c3)ccc2F)n(C)n1`, the Potency was 4.25 µM (active). For `CNc1ccc([N+](=O)[O-])c(Nc2ccc3[nH]ncc3c2)n1`, the Potency was 0.756 µM (active).

System: not listed separately
Assay: Primary qHTS for inhibitors of nuclear receptor binding SET domain protein 2 (NSD2) in an isogenic RCH-ACV NSD2 p.E1099K mutant (9B) (AID 1645876); also: nearly all actives have a fitted effect of over 70% in size
Details: RCH-ACV (leukaemia line) NSD2 E1099K (9B) viability, CellTiter-Glo, 72 h; series mostly up to 44.9 µM; activity change, negative = viability loss: at the top concentration
In the case of `COCC(=O)NC/C=C/c1ccc2ncnc(Nc3ccc(Oc4ccc(C)nc4)c(C)c3)c2c1`, the Potency is reported as 20.5 µM (active). For `Cc1c(NC(=O)OCC2COCCN2)cn2ncnc(Nc3ccc4c(cnn4Cc4cccc(F)c4)c3)c12` (stereo not drawn), the Potency was 14.5 µM (active) and 18.6 µM (active). With `CC(C)S(=O)(=O)NC[C@H](C)c1ccc(-c2ccc(CCNS(C)(=O)=O)cc2)cc1` the Potency was 6.49 µM (active). In the case of `N#CC(CCCN1CCC(O)(c2ccc(Cl)cc2)CC1)(c1ccccc1)c1ccccc1`, the Potency is reported as 5.15 µM (active). For `CN1CCC(c2cn(C)c3ccc(OS(=O)(=O)c4c(F)cccc4F)cc23)CC1`, the Potency was 18.3 µM (active). In the case of `Cc1csc2c(N[C@@H](C)CN3CCN(S(=O)(=O)c4ccc(Cl)c(Cl)c4)CC3)ncnc12`, the Potency is reported as 2.9 µM (active). For `COc1ccc(-c2csc(NC(=O)[C@H]3CCCCN3S(=O)(=O)c3ccc(C)cc3)n2)cc1`, the Potency was 18.3 µM (active). With `Nc1cccc(CNC(=O)c2ccc(Oc3ccc(OCc4cccc(F)c4)cc3)nc2)c1` the Potency was 11.5 µM (active). In the case of `CC(C)CCNc1ncccc1C(=O)N1CCN(Cc2ccccc2)CC1`, the “activity change, negative = viability loss” value is reported as -24.2% (inactive). With `O=C(COc1ccc2ccccc2c1Br)Nc1cccnc1` the “activity change, negative = viability loss” value was -13.2% (inactive). For `Cc1csc(N(C(=O)CSc2ccc(-c3ccccc3)nn2)C2CC2)n1`, the “activity change, negative = viability loss” value was -6.01% (inactive). With `Cc1c(NC(=O)c2cc3c(s2)CCCC3)cccc1-c1cn(C)c(=O)c(Nc2ccc(C3C(=O)N(C)CCN3C)cc2)n1` (stereo not drawn) the Potency was 12.9 µM (active). In the case of `Cc1cc(N2CCN(C(=O)Oc3ccc(-c4ccccc4)cn3)CC2)c2ccccc2n1`, the Potency is reported as 12.9 µM (active). For `COc1ccc(CNc2nc(N(CCO)CCO)nc3c2ncn3C(C)C)cc1`, the Potency was 7.42 µM (active). With `N#Cc1cc(-c2ccnc(Nc3ccc(N4CCOCC4)cc3)n2)ccc1OC1CCOCC1` the Potency was 1.45 µM (active). For `CCOC(=O)N1c2ccc(C(F)(F)F)cc2C(N(Cc2cc(C(F)(F)F)cc(C(F)(F)F)c2)C(=O)OC)CC1CC` (stereo not drawn), the “activity change, negative = viability loss” value was -13.1% (inactive). In the case of `CC(C)[C@@H](c1ccc(C(F)(F)F)cc1CN(Cc1cc(C(F)(F)F)cc(C(F)(F)F)c1)c1nnn(C)n1)N1CCC(C(=O)O)CC1`, the Potency is reported as 25.8 µM (active). For `Cc1ccc(F)cc1S(=O)(=O)N[C@@H]1CCN(Cc2ccc(OC(C)C)cc2)C1`, the Potency was 16.3 µM (active). In the case of `COc1cc2c(cc1NS(=O)(=O)c1ccc(Br)cc1C)n(C)c(=O)n2C`, the Potency is reported as 7.28 µM (active). For `CC(=O)c1ccc2c(c1)[C@H](NC(=O)c1ccc(F)c(Cl)c1)[C@H](O)C(C)(C)O2`, the “activity change, negative = viability loss” value was -17.3% (inactive). For `CN(C)CCN(Cc1ccc(-c2ccc(CNCCc3ccccc3)cc2)cc1)C(=O)CCC1CCCC1`, the Potency was 2.58 µM (active). In the case of `CCCCc1c(-c2ccc(OC)cc2)[nH]c2nccnc12`, the Potency is reported as 3.65 µM (active). With `CNC(C)C(=O)NC(C(=O)N1CCCC1C(=O)Nc1snnc1-c1ccccc1)C1CCCCC1` (stereo not drawn) the “activity change, negative = viability loss” value was -28.2% (inactive). In the case of `Cc1cc(OCCCS(C)(=O)=O)cc(C)c1-c1cccc(COc2ccc3c(c2)OCC3CC(=O)O)c1` (stereo not drawn), the “activity change, negative = viability loss” value is reported as -25.2% (inactive). With `COc1ccc(-c2ccc3c(N4CCOCC4C)nc(N4CCOCC4C)nc3n2)cc1CO` (stereo not drawn) the Potency was 0.0325 µM (active). With `CNc1nc(NCc2ccc(NS(C)(=O)=O)cc2Cl)cc(-c2ccccn2)n1` the Potency was 11.5 µM (active). In the case of `Nc1nc2c(c(N3CC[C@@H](N)C3)n1)CCCc1ccccc1-2`, the Potency is reported as 20.5 µM (active). In the case of `Nc1ncnc2c1c(-c1ccc(Oc3ccccc3)cc1)nn2[C@@H]1CCCNC1`, the Potency is reported as 1.63 µM (active). With `CCn1c(=O)c(-c2ccc(-c3cncs3)cc2Cl)cc2cnc(Nc3ccc(N4CCN(C)CC4)cc3)nc21` the Potency was 2.31 µM (active). For `CCCCNc1ncc(C(=O)NCc2ccc(-n3ccnc3)cc2)c(NC2CCC(O)CC2)n1` (stereo not drawn), the Potency was 5.78 µM (active). In the case of `COc1ccc(S(=O)(=O)Nc2cc(Cl)cc(Cl)c2OC)cc1N1CCNCC1`, the Potency is reported as 20.5 µM (active). In the case of `COC(=O)c1cc(Br)cnc1N1CCC(NC2CCCCC2)C(O)C1` (stereo not drawn), the “activity change, negative = viability loss” value is reported as -14.5% (inactive). With `CCCc1cc(C)n(C)c(=O)c1CN(C)C(=O)c1cc(-c2ccc(N3CCN(C(C)C)CC3)nc2)cc2c1cnn2C(C)C` the “activity change, negative = viability loss” value was -22.2% (inactive). In the case of `Oc1ccc(-c2cnc3ccc(NCc4ccco4)nn23)cc1`, the Potency is reported as 1.83 µM (active). For `Cc1cc(-c2cnc(N)c3c(-c4ccc5scnc5c4)csc23)n(C)n1`, the Potency was 4.59 µM (active). In the case of `NS(=O)(=O)Nc1ncnc(OCCOc2ncc(Br)cn2)c1-c1ccc(Br)cc1`, the Potency is reported as 16.3 µM (active). In the case of `C#CCNCc1cc2cc(OCc3ccccc3)ccc2[nH]1`, the “outcome” value is reported as “inactive”. With `Cc1cc(C(=O)Nc2cc(Nc3ccc4c(/C=C/c5ccccn5)n[nH]c4c3)ccc2F)n(C)n1` the Potency was 7.28 µM (active) and 7.42 µM (active). In the case of `CNc1ccc([N+](=O)[O-])c(Nc2ccc3[nH]ncc3c2)n1`, the Potency is reported as 7.28 µM (active).
